HPGD block = qHTS Assay for Inhibitors of HPGD (15-Hydroxyprostaglandin Dehydrogenase). 15-hydroxyprostaglandin dehydrogenase [NAD(+)] (Homo sapiens), P15428. purified HPGD, NADH fluorescence kinetic, PGE2 substrate. Potency, µM, for the others: top-dose activity change, negative = inhibition, hits mostly inhibitors. 4.3% of 150,000 active. AID 894, 2007; active = well fitted inhibition curve with a large enough effect, not every such curve was filed as active; inconclusive = small, poorly fitted or top-dose-only effect, or another doubt; inactive = no such curve, though single readings can be large or run the other way; note: potency is the fitted concentration of half-maximal effect; % is set by controls: 0 for no effect and ±100 for the full control effect
Target sequence (P15428 whole entry, looked up): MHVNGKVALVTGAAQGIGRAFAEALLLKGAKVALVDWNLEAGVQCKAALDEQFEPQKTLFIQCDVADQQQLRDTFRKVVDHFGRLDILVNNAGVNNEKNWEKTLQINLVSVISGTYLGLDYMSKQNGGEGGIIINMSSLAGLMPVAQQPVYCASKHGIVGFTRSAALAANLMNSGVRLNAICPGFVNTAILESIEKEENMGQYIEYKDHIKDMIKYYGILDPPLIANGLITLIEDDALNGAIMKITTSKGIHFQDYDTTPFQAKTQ
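NADH formation kinetics: reaction with 30 uM PGE2 and 1 mM NAD+ (final), 20 nM enzyme, Tris-HCl pH 8 with Tween 20, after 15 min compound preincubation at room temperature. Fluorescence change, last versus first of five reads.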
CBFb RUNX1 block = qHTS Assay for Compounds Blocking the Interaction Between CBF-beta and RUNX1 for the Treatment of Acute Myeloid Leukemia; Runt-related transcription factor 1 (Homo sapiens) + Core-binding factor subunit beta …; AlphaScreen CBFb-His/RUNX1-biotin binding, biochemical; Potency, µM (series often up to 59.8 µM), for inactives: at the highest dose activity, negative = inhibition, actives largely listed as inhibitors; 230,000 tested, under 10 active; AID 1477, 2009; note: % of control where 0% means no effect
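AlphaScreen binding: CBFb-His and RUNX1-biotin (30 nM each) preincubated 20 min, compound added for 15 min, then nickel and streptavidin beads for 90 min, all at room temperature. Disruption of the interaction by any mechanism counts as activity.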
ALDH1A1 block = qHTS Assay for Inhibitors of Aldehyde Dehydrogenase 1 (ALDH1A1). Potency, µM (top dose mostly 75.3 µM), for the others: top-dose activity, negative = inhibition, usual class: inhibitors. Purified ALDH1A1, NADH fluorescence, propionaldehyde substrate. Aldehyde dehydrogenase 1A1 (Homo sapiens), P00352. AID 1030, 2008. 7.3% of 220,000 active; active = well fitted inhibition curve with a large enough effect, not every such curve was filed as active; inconclusive = small, poorly fitted or top-dose-only effect, or another doubt; inactive = no such curve, though single readings can be large or run the other way;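 note: potency is the fitted concentration of half-maximal effect; plate controls were no enzyme wells and a reference inhibitor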
Target sequence (P00352 whole entry, looked up): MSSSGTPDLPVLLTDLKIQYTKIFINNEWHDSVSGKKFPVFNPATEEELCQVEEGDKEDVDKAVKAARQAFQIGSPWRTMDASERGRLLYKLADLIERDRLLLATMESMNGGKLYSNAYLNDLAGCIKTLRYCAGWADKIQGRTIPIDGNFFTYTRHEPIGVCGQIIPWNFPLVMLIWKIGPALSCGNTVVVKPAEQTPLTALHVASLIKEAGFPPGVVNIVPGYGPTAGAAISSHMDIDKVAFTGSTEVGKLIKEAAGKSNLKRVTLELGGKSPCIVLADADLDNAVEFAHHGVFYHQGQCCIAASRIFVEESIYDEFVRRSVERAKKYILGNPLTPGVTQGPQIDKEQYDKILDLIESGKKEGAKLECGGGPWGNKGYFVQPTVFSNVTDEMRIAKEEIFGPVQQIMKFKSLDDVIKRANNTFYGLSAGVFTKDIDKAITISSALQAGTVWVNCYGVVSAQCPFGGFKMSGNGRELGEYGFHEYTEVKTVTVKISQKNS
HTT aggregate = qHTS Multiplex Assay to Identify Dual Action Probes in a Cell Model of Huntington: Aggregate Formation (GFP). Potency, µM (series often up to 46.1 µM), for the others: top-dose activity change, negative = inhibition, most hits filed as inhibitors. 1.1% of 220,000 active. PC12 HttQ103-GFP aggregates, Acumen cytometry, 40 h; note: potency is the fitted concentration of half-maximal effect; % is set by controls: 0 for no effect and ±100 for the full control effect; nearly all actives have a fitted effect of over 60% in size
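Using laser scanning cytometry, GFP-positive aggregates were counted after lysis of PC12 cells induced with 100 nM tebufenozide to express HTT exon 1 Q103–GFP. Compounds were tested in titration.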
KDM4E inh = qHTS Assay for Inhibitors of Human Jumonji Domain Containing 2E (JMJD2E) | JMJD2E catalytic domain, FDH-coupled NADH fluorescence (FDH is formaldehyde dehydrogenase) | Potency, µM (titrated, usually from 57.1 µM), for the others: at the top dose activity change, negative = inhibition, most hits filed as inhibitors | 1.6% of 230,000 active | AID 2147, 2009; active = well fitted inhibition curve with a large enough effect, not every such curve was filed as active; inconclusive = small, poorly fitted or top-dose-only effect, or another doubt; inactive = no such curve, though single readings can be large or run the other way;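 note: potency is the fitted concentration of half-maximal effect; 0% = wells with enzyme and -100% = buffer wells without enzyme; nearly all actives have a fitted effect of over 50% in size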
HTT cytoprotect = qHTS Multiplex Assay to Identify Dual Action Probes in a Cell Model of Huntington: Cytoprotection (ATP) | PC12 HTT-Q103 induced, cytoprotection, ATP luminescence, 40 h | Potency, µM (doses to about 56.4 µM), without a hit: cytoprotection (ATP increase), usual class: activators | 0.14% of 230,000 active | AID 1471, 2008; note: potency is the fitted concentration of half-maximal effect; % of control where 0% means no effect; nearly all actives have a fitted effect of over 45% in size
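Readout: ATPlite luminescence (ATP level). Model: stable PC12, inducible Htt exon1 Q103-GFP. Inducer: tebufenozide, 100 nM final. Compounds: dose series. No G418 in medium.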
The depositor's hits bear a star; ? = inconclusive; · = not tested or not shown; [ ] = remark or other dose. Rows were chosen to be rich in hits. Some 9.8% of all compounds tested hit in one or more screens of this group. Unless noted, calls come from the whole dose curve; as a rule, active = well fitted curve in the direction sought with a large enough effect; inconclusive = small, poorly fitted or top-dose-only effect, or another doubt; inactive = no such curve, though single readings can be large; an effect the other way counts as inactive or inconclusive.

SMILES | HPGD block | CBFb RUNX1 block | ALDH1A1 block | HTT aggregate | KDM4E inh | HTT cytoprotect
COC(=O)C1=NN(N=O)C2(CC(=O)N(c3cc(C)cc(C)c3)C2=O)C1 (stereo not given) | 32µM* | -3% | 8.9µM* | 6% | 6% | 5%
Nc1ncnc(N2CCc3ccccc32)c1[N+](=O)[O-] | · | -5% | -8% | 2.5µM* | 9% | -7%
CC1Cc2ccccc2N1C(=O)CSc1nnnn1C(C)C (stereo not given) | -6% | 2% | 28µM* | 4% | 1% | -47%
CC1(C)Cc2c(c(=S)nc(-c3ccccc3)n2CCO)CO1 | 35µM* | -2% | 25µM* | -26% | 5% | 20µM*
CC(C)NC(=O)Cn1cc(C(=O)C2CC2)c2ccccc21 | · | 7% | -7% | -18%[9.22 µM] | 3% | 0%[10 µM]
O=c1cc(-c2cccc(O)c2O)oc2ccccc12 | 16µM* | -24%[21.7 µM] | -3% | · | 7.1µM* | ?
O=[N+]([O-])c1ccc(O)c2ncccc12 | -19% | ? | ? | 3.5µM* | ? | -289%
CCOc1cc(-c2nc(-c3ccccc3)c(-c3cc([N+](=O)[O-])ccc3C)[nH]2)ccc1O | -2% | ? | 6.3µM* | ? | -2% | -87%
C=CCOn1c(C)c(C(C)=O)c2c3nonc3ccc21 | ? | -2% | ? | 11µM* | ? | 8%[1.9 µM]
Cc1cccc2nc(COc3ccc4ccccc4c3Br)cn12 | · | 5% | · | -2%[9.22 µM] | 0% | 13%[10 µM]
O=C(Cc1cn2ccsc2n1)NCc1ccccc1 | ? | 2% | ? | 11% | -4% | -12%[10 µM]
COC(=O)C1=C(C)N(CCc2ccc(OC)c(OC)c2)C(=O)/C1=C\N(C)C | -7% | -1% | 14µM* | ? | -6% | -6%
COc1ccccc1N1CCN(CCCCN2C(=O)c3ccccc3C2=O)CC1 | -25% | 8% | 13µM* | · | ? | -15%
CCOc1ccc2nc(SCC(=O)N3CCN(C(=O)c4ccco4)CC3)sc2c1 | -24% | -2% | ? | 1% | 2% | -5%
COc1ccccc1-c1nnc2n1N=C(c1ccc(O)c(O)c1)CS2 | -24% | -26% | 20% | ? | 25µM* | -89%
Cn1c(SCC(=O)N2CCN(c3ccccc3)CC2)nnc1-c1ccco1 | 3% | 4% | 13µM* | 17% | 2% | -3%
COC(=O)CCc1sc(NC2CCCCC2)nc1-c1ccc(OC)cc1 | 22µM* | 11% | ? | -14% | 4% | 5%[10 µM]
O=C(Nc1ccccc1)c1ccccc1NC(=O)C1CCCCC1 | -26% | 2% | -2% | 9% | 6% | -22%
CCOC(=O)c1c(NC(=O)C[n+]2ccc(Cc3ccccc3)cc2)sc(C)c1C | · | -17% | 0.71µM* | -31% | -12% | -38%
Cc1cc(-c2ccco2)n(-c2ccccc2)n1 | 32µM* | -10% | 1.4µM* | 19% | ? | -14%[0.074 µM]
Cc1ccc(-c2csc3n[nH]c(=S)n23)cc1 | 28µM* | -6% | ? | 1% | ? | -8%[10 µM]
CCN(CCCNC(=O)CN1C(=O)COc2ccccc21)c1ccccc1 | 1% | -1% | -5% | 12% | 3% | 7%
CN1CCN(c2oc(-c3ccco3)nc2S(=O)(=O)c2ccccc2)CC1 | -16% | 11% | 28µM* | -1% | -9% | 10%
N#CCSc1ccsc1C(=O)Nc1ccc(F)cc1 | 32µM* | -18% | 7.1µM* | -10% | ? | -60%[10 µM]
COc1ccc(C(=O)NC(=S)Nc2ccc(S(=O)(=O)Nc3cc(C)on3)cc2)cc1OC | · | -4% | · | 3%[9.22 µM] | -1% | 1%[10 µM]
SMILES | HPGD block | CBFb RUNX1 block | ALDH1A1 block | HTT aggregate | KDM4E inh | HTT cytoprotect
CCOC(=O)/C=C/C(=O)Nc1ccc(Oc2ccccc2)cc1 | · | 6% | 25µM* | -7%[9.22 µM] | -6% | 12%[10 µM]
CC(NC(=O)CNC(=S)N(Cc1cccs1)C1CCCC1)c1ccccc1 (stereo not given) | · | 2% | 16µM* | -9% | -3% | -26%
COc1c(OC(C)=O)ccc(/C=N\NC(=O)c2ccc(Br)cc2)c1[N+](=O)[O-] | · | 2% | -8% | -19%[9.22 µM] | 4% | -26%[10 µM]
NC(=O)n1c(O)c(C(=O)c2cccs2)c2cc(Cl)ccc21 | · | ? | · | 11µM* | · | ·
CC(C)CNC(=O)[C@H](Cc1ccccc1)NC(=O)c1ccco1 | -7% | -5% | 40µM* | -12% | -8% | 6%
CC1CNCCN1S(=O)(=O)c1cccc2cnccc12 (stereo not given) | -7% | 19% | -1% | ? | 13% | -45%
CCOC(=O)C1(C)/C(=N/Nc2ccc(S(N)(=O)=O)cc2)C(=O)C(=O)N1c1ccccc1 (stereo not given) | · | -10% | 18µM* | 4% | -28% | 20%
CC(C)Cn1c(SCC(=O)N2CCc3ccccc3C2)nc2cc(Cl)ccc2c1=O | -7% | 4% | 10µM* | 10µM* | 5% | 14%[10 µM]
O=C(O)c1ccccc1C(=O)c1ccc(N2CCCC2)c([N+](=O)[O-])c1 | · | -5% | 0% | 22% | ? | -76%
COc1ccc(NCc2nnc(SCC(=O)N3CCCc4ccccc43)n2C)cc1 | -13% | -2% | 3.2µM* | 1% | 0% | -30%
N#C/C(=C(/O)c1ccc(C(=O)c2ccccc2)cc1)c1nc2ccccc2[nH]1 | · | 11% | 15% | 6%[9.22 µM] | -1% | 3%[10 µM]
O=C(CCc1nnc(CCC2CCCCC2)o1)NCCn1cccn1 | · | 6% | -1% | 6%[9.22 µM] | -2% | 7%[10 µM]
O=C(NC(=S)Nc1ccc(N2CCOCC2)c(Cl)c1)c1sc2ccccc2c1Cl | -22% | -1% | 3.5µM* | 8% | -23% | -20%[1.9 µM]
COCCn1c(C)nnc1SCC(=O)Nc1ccccc1[N+](=O)[O-] | · | 3% | ? | -3%[9.22 µM] | -2% | 19%[10 µM]
Cc1ccc(NC(=O)CCC(=O)N/N=C/c2cc([N+](=O)[O-])ccc2O)cc1 | -12% | -4% | 12% | ? | ? | -23%[10 µM]
